Article PMC5540273 (PLoS ONE, 2017)

Each molecule was assayed on T1, YANK1. Conditions: concentration: 1 μM,replicates: in singlicate; n = 1.
T1 construct: gene STK32A
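Also: KINOMEscan kinase panel screen.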

| SMILES | %Inh |
| --- | --- |
| C[C@H]1Oc2cc(cnc2N)-c2c(nn(C)c2C#N)CN(C)C(=O)c2ccc(F)cc21 | 0% |
| Cl.Cl.NC[C@H](Cc1ccc(C(F)(F)F)cc1)NC(=O)c1cc(Br)c(-c2ccnc3[nH]ccc23)s1 [GSK1487252] | 56% |
| Cc1ccc2c(-c3ccncc3)c(-c3ccc(F)cc3)nn2c1.Cl [GW461484] | 31% |
| NC(=O)c1cc(-c2ccccc2)cc2c(C3CCNCC3)c[nH]c12 [GSK301362] | 4% |
| CC(C)Nc1cc(-c2ccc3c(N)n[nH]c3c2)nc(N)n1 [GSK2221681] | 37% |
| O=C(NCCCN1CCOC1=O)c1cnc(NCc2cc(Cl)ccc2Cl)nc1NC1CCCC1 | 0% |
| Cl.Cl.NC[C@H](CC1CCCCC1)NC(=O)c1cc(Br)c(-c2ccnc3[nH]ccc23)s1 [GSK1581427] | 42% |
| CCN(CC)CCOc1ccc(Nc2ncc3cc(-c4c(Cl)cccc4Cl)c(=O)n(C)c3n2)cc1 [SB-601273] | 95.1% |
| C[C@@H](Oc1cc(-c2cnn(C3CCNCC3)c2)cnc1N)c1c(Cl)ccc(F)c1Cl | 6% |
| C=CC(=O)Nc1cc2c(Nc3ccc(F)c(Cl)c3)ncnc2cc1OCCCN1CCOCC1 [GW781483] | 17% |
| Cl.Oc1cc(-c2nc(-c3ccccc3)[nH]c2-c2ccncc2)ccc1Cl [SB-386023] | 0% |
| Cc1n[nH]c2ccc(-c3cc(OC[C@@H](N)Cc4ccccc4)cnc3-c3ccoc3)cc12.O=C(O)C(F)(F)F.O=C(O)C(F)(F)F [GSK507358] | 72% |
| Cc1occc1-c1nc(N)c(OC[C@@H](N)Cc2c[nH]c3ccccc23)cc1-c1cc2c(C)n[nH]c2cn1 [GSK1660450] | 96.6% |
| Cc1cc(C(=O)Nc2ccc(Oc3ccc4nc(NC(=O)C5CC5)cn4n3)cc2)nn1-c1ccccc1 | 0% |

What follows are molecules tested on T2, YANK2. Conditions: concentration: 1 μM,replicates: in singlicate; n = 1.
T2 construct: gene STK32B

| SMILES | %Inh |
| --- | --- |
| CC(C)N1C(=O)Cc2cc(Nc3ncc(C(F)(F)F)c(NCc4cccc(S(C)(=O)=O)c4)n3)ccc21 | 0% |
| CN(C)CC(O)COc1ccc(Nc2nccc(-c3cnn4nc(N5CCOCC5)ccc34)n2)cc1 (stereo not drawn) [GW767488] | 0% |
| Cl.Cl.Nc1nc(-c2ccc3c(N)n[nH]c3c2)cc(N2CCCC(NC(=O)c3ccccc3)C2)n1 (stereo not drawn) [GSK2286775] | 0% |
| Cc1cc2cn[nH]c2cc1-c1cccc2c(N)c(C(N)=O)nnc12 | 0% |
| CN(C)CCOc1ccc(-c2cc(-c3c[nH]nc3-c3ccccn3)ccn2)cc1 [GW835314] | 0% |
| COc1ccc(C[C@@H](CN)NC(=O)c2cc(Br)c(-c3ccnc4[nH]ccc34)s2)cc1.Cl.Cl [GSK1389063] | 46% |
| CNC(=O)c1ccccc1Sc1ccc2c(/C=C/c3ccccn3)n[nH]c2c1 | 0% |
| CCn1c(-c2nonc2N)nc2c(C#CC(C)(C)O)nc(OCCN)cc21.Cl.Cl [GSK902056] | 0% |
| Cc1ccc(-n2nc(C(C)(C)C)cc2NC(=O)Nc2ccc(OCCN3CCOCC3)c3ccccc23)cc1 [GW839464] | 0% |
| Nc1nc(Nc2ccccc2)cc(-c2ccc3c(N)n[nH]c3c2)n1 [GSK2225749] | 0% |
| CCN(CC)CCCCNc1ncc2cc(-c3c(Cl)cccc3Cl)c(NC(=O)NC(C)(C)C)nc2n1 | 32% |
| C[C@@H]1CCN(C(=O)CC#N)C[C@@H]1N(C)c1ncnc2[nH]ccc12 | 0% |
| O=C(NCCNc1ccnc(NCc2ccc(F)cc2)n1)c1cc2ccccc2s1 [GSK1379944] | 0% |
| C[C@H]1Oc2cc(cnc2N)-c2c(nn(C)c2C#N)CN(C)C(=O)c2ccc(F)cc21 | 12% |
| Cl.Cl.NC[C@H](Cc1ccc(C(F)(F)F)cc1)NC(=O)c1cc(Br)c(-c2ccnc3[nH]ccc23)s1 [GSK1487252] | 69% |
| Cc1ccc2c(-c3ccncc3)c(-c3ccc(F)cc3)nn2c1.Cl [GW461484] | 15% |
| NC(=O)c1cc(-c2ccccc2)cc2c(C3CCNCC3)c[nH]c12 [GSK301362] | 0% |
| CC(C)Nc1cc(-c2ccc3c(N)n[nH]c3c2)nc(N)n1 [GSK2221681] | 0% |
| O=C(NCCCN1CCOC1=O)c1cnc(NCc2cc(Cl)ccc2Cl)nc1NC1CCCC1 | 0% |
